Data on 39 compounds can be found in PubChem BioAssay (Tox21).

Structures are written as SMILES. Several values for one entry are separate records, joined by “and”; a condition that tells them apart may be missing. Equal entries are not always repeated. Records with an inconclusive call do not appear. Where a call stands in place of a potency, no number is given. The source holds several records for some structures; these can differ, active in one and inactive in another. Activity calls are given as the source filed them. Calls follow the shape of the full dose curve.

The nature of one test: p53 small molecule agonists, cell-based qHTS assay with rat liver microsomes (AID 1963578). Conditions: HCT-116 p53RE-bla, beta-lactamase ratio, 16 h; series mostly up to 66 µM. A digest of the protocol:
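Agonist mode in p53RE-bla reporter cells, with compounds co-incubated 16 h at 37 C alongside 0.5 mg/mL rat liver microsomes and 0.5 mg/mL NADPH (final), followed by a 2 h LiveBLAzer detection step.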
(Quantitative high-throughput screening tests each substance at several concentrations.)
With `N#Cc1ccccc1`, the Potency result is “inactive”.
For `C=C(CC(=O)O)C(=O)O`, the Potency result is “inactive”.
In the case of `O=C(OCC1CCC2OC2C1)C1CCC2OC2C1` (stereo unspecified), the Potency result was “inactive”.
Regarding `CC(=O)NS(=O)(=O)c1ccc(N)cc1`, the Potency result was “inactive”.
On to `Cc1cc(CC(=O)O)n(C)c1C(=O)c1ccc(Cl)cc1`, for which the Potency entry was “inactive”.
Regarding `CCCCNS(=O)(=O)c1ccccc1`, the Potency entry is “inactive”.
Take `Nc1ccc(S(=O)(=O)Nc2cnc3ccccc3n2)cc1`: the Potency result is “inactive”.
For the compound `COC(=O)[C@H]1[C@H]2C[C@@H]3c4[nH]c5cc(OC)ccc5c4CCN3C[C@H]2C[C@@H](OC(=O)c2cc(OC)c(OC)c(OC)c2)[C@@H]1OC`, the Potency result is “inactive”.
Regarding `COCCc1ccc(OCC(O)CNC(C)C)cc1` (stereo unspecified), the Potency result is “inactive”.
Same read-out and setting: as for `CC(=O)N[C@@H](CS)C(=O)O`, the entry is “inactive”; as for `OCC1CCCO1` (stereo unspecified), “inactive”.
`CC(=O)OCc1ccc2c(c1)OCO2`: the Potency entry was “inactive”.
With `Cc1cc(C)c(C)cc1C`, the Potency result was “inactive”.
Still for that read-out and setting: as for `NC(N)=S`, the entry is “inactive”; as for `OCCOCCOCCOCCO`, “inactive”.
For the compound `O=c1cc[nH]c(=S)[nH]1`, the Potency result was “inactive”.
Take `CCCCCCCCCCCCCC(=O)O`: the Potency result was “inactive”.
Consider `ClC1=C(Cl)C(Cl)(Cl)C(Cl)=C1Cl`, for which the Potency entry was “inactive”.
As to `CCOC(=O)CC(=O)OCC`, the Potency result was “inactive”.
As to `CCn1c2ccccc2c2cc(N)ccc21`, the Potency entry was “inactive”.
Regarding `CC1=C(/C=C/C(C)=C/C=C/C(C)=C/C(=O)O)C(C)(C)CCC1`, the Potency result is “inactive”.
Take `CCCCCNCCCCC`: the Potency result is “inactive”.
On to `CN(C)CCOC(=O)COc1ccc(Cl)cc1`, for which the Potency result was “inactive”.
Consider `CCCN(CCC)C(=O)SCC`, for which the Potency result is “inactive”.

The next test is described as follows: p53 small molecule agonists, cell-based qHTS assay with human liver microsomes: qHTS cell viability counter screen (AID 1963579). Also: nearly all actives have a fitted effect of over 45% in size. Also: potency is read from the fitted curve at half-maximal effect. Conditions: p53RE-bla HCT-116 viability, ATP luminescence, 16 h, HLM; series mostly up to 66 µM. A digest of the protocol: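 Metabolically activated exposure: compounds, human liver microsomes and NADPH (0.5 mg/mL final apiece) were added to p53RE-bla cells seeded 5 h earlier, left 16 h at 37 C, and then assessed for viability by CellTiter-Glo luminescence.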
On to `N#Cc1ccccc1`, for which the Potency result was “inactive”.
For `C=C(CC(=O)O)C(=O)O`, the Potency result was “inactive”.
On to `O=C(OCC1CCC2OC2C1)C1CCC2OC2C1` (stereo unspecified), for which the Potency result is “inactive”.
The same measure, in the same setting: as for `CC(=O)NS(=O)(=O)c1ccc(N)cc1`, the entry is “inactive”; as for `Cc1cc(CC(=O)O)n(C)c1C(=O)c1ccc(Cl)cc1`, “inactive”.
In the case of `C[C@]12C=CC(=O)C=C1CC[C@H]1[C@@H]3C[C@@H](O)[C@](O)(C(=O)CO)[C@@]3(C)C[C@H](O)[C@@]12F`, the Potency result was “inactive”.
As to `Cc1cc(C)c(O)c(C)c1`, the Potency entry was “inactive”.
With `Nc1ccc(S(=O)(=O)Nc2cnc3ccccc3n2)cc1`, the Potency result is “inactive”.
As for `COC(=O)[C@H]1[C@H]2C[C@@H]3c4[nH]c5cc(OC)ccc5c4CCN3C[C@H]2C[C@@H](OC(=O)c2cc(OC)c(OC)c(OC)c2)[C@@H]1OC`, the Potency entry was “inactive”.
Still for that read-out and setting: next, `CN(C)c1ccc(C(=C2C=CC(=[N+](C)C)C=C2)c2ccccc2)cc1`: 14.5 µM (active) [middle of 4 runs].
Regarding `c1ccc2cc(Nc3ccc(Nc4ccc5ccccc5c4)cc3)ccc2c1`, the Potency entry was “inactive”.
On the same count and under the same terms, next, `COCCc1ccc(OCC(O)CNC(C)C)cc1` (stereo unspecified): “inactive”.
On to `CC(=O)N[C@@H](CS)C(=O)O`, for which the Potency entry is “inactive”.
With `OCC1CCCO1` (stereo unspecified), the Potency entry was “inactive”.
As for `CC(=O)OCc1ccc2c(c1)OCO2`, the Potency result was “inactive”.
`Cc1cc(C)c(C)cc1C`: the Potency result was “inactive”.
On to `Oc1c(Cl)cc(Cl)c(Cl)c1Cl`, for which the Potency entry was “inactive”.
As to `Cc1ccc(C)c(O)c1`, the Potency entry is “inactive”.
In the case of `NC(N)=S`, the Potency entry is “inactive”.
As for `CCCCCCCCCCO`, the Potency result was “inactive”.
As for `O=c1cc[nH]c(=S)[nH]1`, the Potency result was “inactive and 793 nM (active)”.
As for `CCCCCCCCCCCCCC(=O)O`, the Potency entry was “inactive”.
Take `O=S(=O)(O)c1ccc2cc(O)ccc2c1`: the Potency entry was “inactive”.
Regarding `ClC1=C(Cl)C(Cl)(Cl)C(Cl)=C1Cl`, the Potency result was “inactive”.
As to `CC1(C)[C@@H]2CC[C@@]1(C)C(=O)C2`, the Potency result was “inactive”.
As to `CCOC(=O)CC(=O)OCC`, the Potency entry was “inactive”.
On the same count and under the same terms, next, `CCCCOCCOCCOC(C)=O`: “inactive”; `CCn1c2ccccc2c2cc(N)ccc21`: “inactive”; `CC(=O)CC(=O)N(C)C`: “inactive”.
For the compound `C=CCCCCCCCCCC`, the Potency entry is “inactive”.
With `CC1=C(/C=C/C(C)=C/C=C/C(C)=C/C(=O)O)C(C)(C)CCC1`, the Potency entry is “inactive”.
Same read-out and setting: as for `CCCCCNCCCCC`, the entry is “inactive”; as for `O=C(CC(C(=O)OC1CCCCC1)S(=O)(=O)O)OC1CCCCC1` (stereo unspecified), “inactive”.
On to `CN(C)CCOC(=O)COc1ccc(Cl)cc1`, for which the Potency result is “inactive”.
For `CCCN(CCC)C(=O)SCC`, the Potency result was “inactive”.

Another test can be described thus: p53 small molecule agonists, cell-based qHTS assay with rat liver microsomes: qHTS cell viability counter screen (AID 1963580). Also: nearly all actives have a fitted effect of over 45% in size. Conditions: p53RE-bla HCT-116 + rat microsomes, ATP viability, 16 h; series mostly up to 66 µM. A digest of the protocol: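 Luminescent ATP readout (CellTiter-Glo, 30 min at room temperature) reports viability of p53RE-bla HCT-116 cells after 16 h at 37 C with test compounds under metabolic activation by rat liver microsomes and NADPH at 0.5 mg/mL final each.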
As for `N#Cc1ccccc1`, the Potency entry is “inactive”.
On to `C=C(CC(=O)O)C(=O)O`, for which the Potency result was “inactive”.
In the case of `O=C(OCC1CCC2OC2C1)C1CCC2OC2C1` (stereo unspecified), the Potency result was “inactive”.
On to `CC(=O)NS(=O)(=O)c1ccc(N)cc1`, for which the Potency entry is “inactive”.
In the case of `Cc1cc(CC(=O)O)n(C)c1C(=O)c1ccc(Cl)cc1`, the Potency result was “inactive”.
As to `CCCCNS(=O)(=O)c1ccccc1`, the Potency result is “inactive”.
As for `C[C@]12C=CC(=O)C=C1CC[C@H]1[C@@H]3C[C@@H](O)[C@](O)(C(=O)CO)[C@@]3(C)C[C@H](O)[C@@]12F`, the Potency entry is “inactive”.
On to `Nc1ccc(S(=O)(=O)Nc2cnc3ccccc3n2)cc1`, for which the Potency result was “inactive”.
The same measure, in the same setting: next, `COC(=O)[C@H]1[C@H]2C[C@@H]3c4[nH]c5cc(OC)ccc5c4CCN3C[C@H]2C[C@@H](OC(=O)c2cc(OC)c(OC)c(OC)c2)[C@@H]1OC`: “inactive”.
The same measure, in the same setting: next, `c1ccc2cc(Nc3ccc(Nc4ccc5ccccc5c4)cc3)ccc2c1`: “inactive”; `COCCc1ccc(OCC(O)CNC(C)C)cc1` (stereo unspecified): “inactive”.
The same measure, in the same setting: as for `COc1ccc([C@@H]2CC(=O)c3c(O)cc(O[C@@H]4O[C@H](CO[C@@H]5O[C@@H](C)[C@H](O)[C@@H](O)[C@H]5O)[C@@H](O)[C@H](O)[C@H]4O)cc3O2)cc1OC`, the entry is “inactive”.
On to `CC(=O)N[C@@H](CS)C(=O)O`, for which the Potency entry is “inactive”.
As for `OCC1CCCO1` (stereo unspecified), the Potency entry is “inactive”.
As to `Oc1c(Cl)cc(Cl)c(Cl)c1Cl`, the Potency result is “inactive”.
Regarding `CC1(C)C(=O)N(Cl)C(=O)N1Cl`, the Potency result was “inactive”.
Consider `Cc1ccc(C)c(O)c1`, for which the Potency entry was “inactive”.
Same read-out and setting: as for `CCCCCCCCCCO`, the entry is “inactive”; as for `OCCOCCOCCOCCO`, “inactive”.
With `O=c1cc[nH]c(=S)[nH]1`, the Potency entry was “inactive”.
For `CCCCCCCCCCCCCC(=O)O`, the Potency entry was “inactive”.
Take `O=S(=O)(O)c1ccc2cc(O)ccc2c1`: the Potency result was “inactive”.
In the case of `ClC1=C(Cl)C(Cl)(Cl)C(Cl)=C1Cl`, the Potency result was “inactive”.
Same read-out and setting: next, `CC1(C)[C@@H]2CC[C@@]1(C)C(=O)C2`: “inactive”.
Consider `CCOC(=O)CC(=O)OCC`, for which the Potency result was “inactive”.
`CCCCOCCOCCOC(C)=O`: the Potency result is “inactive”.
On the same count and under the same terms, as for `CCn1c2ccccc2c2cc(N)ccc21`, the entry is “inactive”.
Still for that read-out and setting: as for `CC(=O)CC(=O)N(C)C`, the entry is “inactive”.
Consider `C=CCCCCCCCCCC`, for which the Potency result is “inactive”.
On the same count and under the same terms, next, `CCCCCNCCCCC`: “inactive”.
For the compound `CN(C)CCOC(=O)COc1ccc(Cl)cc1`, the Potency entry was “inactive”.
Consider `CCCN(CCC)C(=O)SCC`, for which the Potency result was “inactive”.
